This passage reports growth results from PubChem BioAssay (NCI).

Assay in all cases: NCI-60 one-dose screen, 48 h (100 = growth as untreated, 0 = no growth, -100 = all killed)
One experiment deals with NCI-H23 lung. Conditions: 10 µM unless noted.
The test system of another experiment is NCI-H226 lung. Conditions: 10 µM unless noted.
Another experiment deals with NCI-H322M lung. The note with it: 10 µM unless noted.
Another experiment deals with HOP-62 NSCLC. The note with it: 10 µM unless noted.
The next experiment has as its system NCI-H460 lung. Conditions: 10 µM unless noted.
A further experiment relates to HOP-92 NSCLC. Conditions: 10 µM.
The next experiment has as its system NCI-H522 lung. Conditions: 10 µM unless noted.
The test system of a further experiment is A549/ATCC NSCLC. Conditions: 10 µM unless noted.
The subject of a further experiment is 786-0 renal. Conditions: 10 µM unless noted.
For the next experiment, the system named is COLO 205 colon. The note with it: 10 µM unless noted.
The subject of a further experiment is DU-145 prostate. The note with it: 10 µM unless noted.
The subject of a further experiment is K-562 leukemia. The note with it: 10 µM unless noted.
A further experiment deals with MALME-3M melanoma. Conditions: 10 µM unless noted.
The subject of the next experiment is MDA-MB-231 breast. Conditions: 10 µM unless noted.
A further experiment deals with SF-268 CNS. Conditions: 10 µM unless noted.
The next experiment concerns SF-295 CNS. Conditions: 10 µM unless noted.
The next experiment deals with SF-539 CNS. The note with it: 10 µM unless noted.
For another experiment, the system named is UACC-257 melanoma. The note with it: 10 µM unless noted.
The next experiment relates to RXF 393 renal. Conditions: 10 µM unless noted.

The panel holds about 83,000 compounds, 20% with a hit somewhere; the sample as a whole holds those more often.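 Growth was measured after 48 h exposure to one concentration of compound in 96-well plates. Values under 10 count as active.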 Unmarked numbers belong to inactive results. Active and inactive are the calls of the source.

In the case of `NC(N)=Nc1ccc(Oc2cccc(NC(N)=Nc3ccc(Br)c(C(F)(F)F)c3)c2)cc1`, the growth in the experiment on NCI-H23 lung was 54.4%; in the experiment with NCI-H226 lung, 68.6%; in the experiment with NCI-H322M lung, 57.8%; with HOP-62 NSCLC, 53.3%; with NCI-H460 lung it was 24.3%; in the experiment on HOP-92 NSCLC, 10.5%. The growth in the experiment on NCI-H522 lung was 35.7%; in the experiment on A549/ATCC NSCLC, 41.7%; in the experiment on 786-0 renal it was 76.5%; in the experiment on COLO 205 colon it was 27.9%; in the experiment with DU-145 prostate it was 72.6%; with K-562 leukemia, 29.3%. For the same compound, the growth is 67.5% in the experiment on MALME-3M melanoma; 61.4% in the experiment with MDA-MB-231 breast; 18.8% in the experiment with SF-268 CNS; 40.5% in the experiment on SF-295 CNS; 39.8% in the experiment on SF-539 CNS; 54.8% with UACC-257 melanoma.

With `COc1ccccc1NCc1cccn1Cc1ccc(F)cc1`, the growth with NCI-H23 lung was 96.6%; in the experiment on NCI-H226 lung, 90.4%; in the experiment on NCI-H322M lung it was 92.5%; in the experiment with HOP-62 NSCLC, 92%; in the experiment on NCI-H460 lung, 103%; in the experiment on HOP-92 NSCLC, 81.5%. For the same compound, the growth in the experiment on NCI-H522 lung is 79.5%; with A549/ATCC NSCLC, 101%; with 786-0 renal, 92.8%; in the experiment with COLO 205 colon, 110%; in the experiment with DU-145 prostate, 90%; in the experiment on K-562 leukemia, 111%. Besides, the growth in the experiment on MALME-3M melanoma was 101%; with MDA-MB-231 breast, 89.4%; in the experiment with SF-268 CNS, 92.5%; in the experiment on SF-295 CNS it was 104%; in the experiment on SF-539 CNS, 98.6%; in the experiment with UACC-257 melanoma it was 102%.

As for `CCCCCc1ccc(S(=O)(=O)Nc2cccc(-c3csc(NC(=O)CN4CCN(CCO)CC4)n3)c2)cc1`, the growth was 84.7% in the experiment with NCI-H23 lung; 92.3% in the experiment on NCI-H226 lung; 98.6% with NCI-H322M lung; 92.9% in the experiment on HOP-62 NSCLC; 44.4% with NCI-H460 lung; 59.5% in the experiment on HOP-92 NSCLC. Moreover, the growth was 89.1% in the experiment on NCI-H522 lung; 71.1% in the experiment on 786-0 renal; 59.2% with COLO 205 colon; 86.5% in the experiment with DU-145 prostate; 19.6% with K-562 leukemia; 32.3% with MALME-3M melanoma. Besides, the growth is 76.7% with MDA-MB-231 breast; 76.8% with SF-268 CNS; 77% with SF-295 CNS; 83.6% in the experiment on SF-539 CNS; 85.4% in the experiment with UACC-257 melanoma.

Regarding `C=CCn1c(SCC(=O)Nc2ccc(C(=O)/C=C/c3ccc(Cl)cc3)cc2)nnc1-c1c[nH]c2ccccc12`, the growth was 77.8% in the experiment on NCI-H23 lung; 68% in the experiment with NCI-H226 lung; 88% in the experiment with NCI-H322M lung; 88.8% with HOP-62 NSCLC; 95.1% with NCI-H460 lung; 79.9% in the experiment with HOP-92 NSCLC. The growth with NCI-H522 lung is 73.4%; in the experiment with A549/ATCC NSCLC, 64.8%; in the experiment on 786-0 renal it was 106%; in the experiment on COLO 205 colon, 107%; in the experiment with DU-145 prostate, 90.6%; in the experiment with K-562 leukemia, 50.7%. Besides, the growth in the experiment with MALME-3M melanoma is 83%; in the experiment on MDA-MB-231 breast it was 81.5%; with SF-268 CNS, 64%; in the experiment on SF-295 CNS it was 46%; in the experiment on SF-539 CNS, 75.8%; in the experiment on UACC-257 melanoma it was 99.6%.

Take `N#Cc1cccc(NC(=O)c2cc(-c3ccc(F)cc3F)ccc2O)c1`: the growth in the experiment with NCI-H23 lung is 2.72% (active); in the experiment with NCI-H226 lung, 12%; in the experiment with NCI-H322M lung it was 10.8%; with HOP-62 NSCLC, 20.9%; in the experiment with NCI-H460 lung, 5.69% (active); in the experiment with HOP-92 NSCLC it was -24.7% (active). In addition, the growth was 1.9% (active) with NCI-H522 lung; 13.2% in the experiment on 786-0 renal; 95.2% in the experiment with COLO 205 colon; 20.9% in the experiment on DU-145 prostate; 11.8% with K-562 leukemia; -9.34% (active) in the experiment on MALME-3M melanoma. Further, the growth with MDA-MB-231 breast is 6.64% (active); in the experiment with SF-268 CNS, 18.7%; in the experiment on SF-295 CNS, -16.9% (active); in the experiment on SF-539 CNS, 15.1%; in the experiment on UACC-257 melanoma, -6.12% (active).

For `N/C(=N\C(N)=N\c1nc2ccccc2s1)c1ccc(C(F)(F)F)cc1`, the growth with NCI-H23 lung was 39%; with NCI-H226 lung it was 69.6%; in the experiment with NCI-H322M lung it was 100%; in the experiment on HOP-62 NSCLC, 91%; with NCI-H460 lung, 22.6%; in the experiment on HOP-92 NSCLC it was 82.1%. Moreover, the growth in the experiment on NCI-H522 lung was 88.1%; in the experiment on 786-0 renal, 93%; in the experiment with COLO 205 colon it was 119%; in the experiment on DU-145 prostate, 80.1%; with K-562 leukemia it was 76.6%; with MALME-3M melanoma, 101%. Besides, the growth in the experiment with MDA-MB-231 breast was 84.5%; with SF-268 CNS, 74.3%; in the experiment with SF-295 CNS it was 69%; in the experiment with SF-539 CNS it was 98.7%; in the experiment with UACC-257 melanoma, 115%.

On to `Cn1ccnc1C(=O)/C=C/c1ccc(CNC(=O)c2ccc(Cl)cc2)cc1`, for which the growth with NCI-H23 lung was -7.45% (active); in the experiment on NCI-H226 lung, 4.1% (active); with NCI-H322M lung, 6.29% (active); in the experiment on HOP-62 NSCLC, 16.3%; with NCI-H460 lung it was -18.9% (active); in the experiment with HOP-92 NSCLC it was 10.3%. Besides, the growth is 7.07% (active) with NCI-H522 lung; 8.09% (active) with A549/ATCC NSCLC; 12.4% in the experiment with 786-0 renal; 13.6% in the experiment with COLO 205 colon; 10.2% with DU-145 prostate; 13.2% in the experiment with K-562 leukemia. Also, the growth is 73.5% with MALME-3M melanoma; 13.3% with MDA-MB-231 breast; 10.1% in the experiment with SF-268 CNS; 13.8% with SF-295 CNS; -26.7% (active) in the experiment with SF-539 CNS; 67.9% in the experiment on UACC-257 melanoma.

On to `CC1=CC(=O)C2=C(C)CC(OC(=O)CCc3ccccc3)[C@@H]3[C@H](OC(=O)[C@@H]3C)[C@@H]12` (stereo partly drawn), for which the growth in the experiment with NCI-H23 lung was 95.4%; in the experiment on NCI-H226 lung it was 97.9%; in the experiment on NCI-H322M lung, 96.8%; in the experiment on HOP-62 NSCLC, 102%; in the experiment on NCI-H460 lung it was 103%; in the experiment with HOP-92 NSCLC, 92.6%. Further, the growth with A549/ATCC NSCLC was 89%; in the experiment on 786-0 renal, 92.6%; in the experiment on COLO 205 colon, 95.2%; in the experiment on DU-145 prostate, 101%; in the experiment with K-562 leukemia, 84.2%; in the experiment on MALME-3M melanoma, 113%. The growth with MDA-MB-231 breast is 96.8%; with RXF 393 renal, 122%; with SF-268 CNS, 98.8%; with SF-295 CNS it was 90.7%; in the experiment with SF-539 CNS it was 94.1%; with UACC-257 melanoma, 91.6%.

On to `C=CCn1c(SCC(=O)Nc2ccc(C(=O)/C=C/c3cccc([N+](=O)[O-])c3)cc2)nnc1-c1c[nH]c2ccccc12`, for which the growth in the experiment on NCI-H23 lung is 94.1%; in the experiment on NCI-H226 lung, 74.2%; with NCI-H322M lung it was 91.2%; with HOP-62 NSCLC, 106%; in the experiment on NCI-H460 lung it was 102%; in the experiment with HOP-92 NSCLC it was 101%. The growth in the experiment with NCI-H522 lung was 78.9%; with A549/ATCC NSCLC it was 93.9%; in the experiment with 786-0 renal, 106%; in the experiment with COLO 205 colon, 110%; with DU-145 prostate it was 97%; in the experiment with MALME-3M melanoma, 86.6%. Further, the growth is 85.2% in the experiment on MDA-MB-231 breast; 84% with SF-268 CNS; 91% in the experiment on SF-295 CNS; 96.4% in the experiment on SF-539 CNS; 103% in the experiment with UACC-257 melanoma.
